Active and inactive are the calls of the source.
What was measured:
[1] = system: Plasmodium falciparum Sir2 (PF13_0152, Sir2A); assay: Plasmodium falciparum Sir2A binding compounds – biochemical, small-molecule microarray, 635 nm fluorescence, primary screen (AID 1098); details: fluorescence 635 nm, higher = more signal;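 note: score merges spot fluorescence intensity with its signal-to-noise ratio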
[2] = probe aDKK1 binding to arrayed compounds – biochemical, biotinylated probe, 635/667 nm fluorescence, primary screen (AID 1099); details: small-molecule microarray, higher = more signal;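 note: score merges 667nm spot fluorescence with signal to noise across triplicate slides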
[3] = probe aCHRDL2 binding to arrayed compounds – biochemical, biotinylated probe, 635/667 nm fluorescence, primary screen (AID 1100); details: small-molecule microarray, higher = more signal
[4] = change in splice reporter luminescence, either direction, cell-based, HEK293, spliceosome inhibition project, primary screen (AID 1101); details: HEK293 splicing luciferase reporter, 24 h, higher = more signal, called active from +8 up or from −8 down;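 note: HEK293 cells carrying a splicing-competent luciferase reporter gene; test concentration not given here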
[5] = molecular target: Fibroblast growth factor 10 (Homo sapiens) (UniProt O15520); assay: compounds binding fibroblast growth factor 10 – biochemical, small-molecule microarray, 635 nm fluorescence, primary screen (AID 1102); details: FGF10 binding, fluorescence 635 nm, higher = more signal
Fibroblast growth factor 10 (Homo sapiens), sequence (O15520 whole entry, looked up): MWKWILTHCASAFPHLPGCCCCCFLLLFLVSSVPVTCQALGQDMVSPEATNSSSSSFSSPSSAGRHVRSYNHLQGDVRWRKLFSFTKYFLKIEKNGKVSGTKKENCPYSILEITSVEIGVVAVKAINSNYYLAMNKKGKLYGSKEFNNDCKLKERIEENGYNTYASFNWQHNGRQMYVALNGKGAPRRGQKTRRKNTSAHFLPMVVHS

[6] = system: glycogen synthase kinase-3 (GSK3A per assay name; protocol says GSK3B); assay: compounds binding glycogen synthase kinase-3 – biochemical, small-molecule microarray, 635 nm fluorescence, GSK3A, primary screen (AID 1103); details: fluorescence 635 nm, higher = more signal; note: the record names both GSK3A and GSK3B
[7] = molecular target: Epidermal growth factor receptor (Homo sapiens) (UniProt P00533); assay: compounds binding epidermal growth factor receptor – biochemical, small-molecule microarray, 635 nm fluorescence, primary screen (AID 1104); details: EGFR binding, higher = more signal;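 note: score merges 667 nm emission intensity with spot signal to noise over triplicate slides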
Epidermal growth factor receptor (Homo sapiens), sequence (P00533 whole entry, looked up): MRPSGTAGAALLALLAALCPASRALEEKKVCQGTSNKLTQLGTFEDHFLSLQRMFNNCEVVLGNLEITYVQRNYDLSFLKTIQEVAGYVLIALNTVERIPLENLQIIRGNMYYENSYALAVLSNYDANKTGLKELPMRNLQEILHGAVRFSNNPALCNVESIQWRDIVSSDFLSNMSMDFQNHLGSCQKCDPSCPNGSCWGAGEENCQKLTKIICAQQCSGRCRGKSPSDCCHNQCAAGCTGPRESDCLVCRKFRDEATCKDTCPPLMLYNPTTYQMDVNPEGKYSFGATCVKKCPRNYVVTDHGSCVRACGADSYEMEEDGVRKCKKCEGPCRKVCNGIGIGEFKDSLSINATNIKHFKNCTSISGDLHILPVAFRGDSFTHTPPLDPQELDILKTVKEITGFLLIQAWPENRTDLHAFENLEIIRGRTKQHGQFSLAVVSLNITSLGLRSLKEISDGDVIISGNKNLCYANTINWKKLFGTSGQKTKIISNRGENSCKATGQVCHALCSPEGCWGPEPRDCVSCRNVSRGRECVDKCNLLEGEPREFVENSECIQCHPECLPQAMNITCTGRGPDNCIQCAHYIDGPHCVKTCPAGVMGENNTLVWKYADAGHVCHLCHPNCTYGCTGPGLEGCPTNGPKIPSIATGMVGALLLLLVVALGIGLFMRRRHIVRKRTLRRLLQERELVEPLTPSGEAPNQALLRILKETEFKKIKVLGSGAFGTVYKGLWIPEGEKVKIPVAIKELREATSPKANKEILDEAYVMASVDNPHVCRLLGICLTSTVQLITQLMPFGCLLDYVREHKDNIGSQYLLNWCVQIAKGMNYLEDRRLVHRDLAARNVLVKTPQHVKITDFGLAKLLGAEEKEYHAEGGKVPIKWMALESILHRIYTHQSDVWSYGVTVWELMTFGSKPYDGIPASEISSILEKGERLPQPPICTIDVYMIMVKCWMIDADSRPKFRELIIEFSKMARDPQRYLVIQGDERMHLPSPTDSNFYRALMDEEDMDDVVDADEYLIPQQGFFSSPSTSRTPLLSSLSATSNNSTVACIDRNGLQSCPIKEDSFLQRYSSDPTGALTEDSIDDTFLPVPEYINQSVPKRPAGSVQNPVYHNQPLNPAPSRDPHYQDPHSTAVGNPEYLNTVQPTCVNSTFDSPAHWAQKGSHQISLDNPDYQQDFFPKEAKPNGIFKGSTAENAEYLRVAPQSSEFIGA

[8] = molecular target: Follistatin-related protein 3 (Homo sapiens) (UniProt O95633); assay: compounds binding follistatin-related protein 3 – biochemical, small-molecule microarray, 635 nm fluorescence, primary screen (AID 1105); details: FSTL3 binding, higher = more signal;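 note: score merges emission near 667 nm and signal to noise per printed spot across three slides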
Follistatin-related protein 3 (Homo sapiens), sequence (O95633 whole entry, looked up): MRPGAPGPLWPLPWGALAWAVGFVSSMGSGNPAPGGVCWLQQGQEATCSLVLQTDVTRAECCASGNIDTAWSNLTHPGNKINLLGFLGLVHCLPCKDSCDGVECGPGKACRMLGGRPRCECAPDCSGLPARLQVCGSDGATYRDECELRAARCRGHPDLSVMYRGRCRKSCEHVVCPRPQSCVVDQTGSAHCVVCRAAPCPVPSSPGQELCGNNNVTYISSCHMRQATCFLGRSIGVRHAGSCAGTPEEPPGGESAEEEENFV

[9] = molecular target: Dickkopf-related protein 1 (Homo sapiens) (UniProt O94907); assay: small molecules binding DKK1 protein – biochemical, small-molecule microarray, 635 nm fluorescence scan, primary screen (AID 1106); details: higher = more signal;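 note: score merges emission near 667 nm with signal to noise over three replicate slides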
Dickkopf-related protein 1 (Homo sapiens), sequence (O94907 whole entry, looked up): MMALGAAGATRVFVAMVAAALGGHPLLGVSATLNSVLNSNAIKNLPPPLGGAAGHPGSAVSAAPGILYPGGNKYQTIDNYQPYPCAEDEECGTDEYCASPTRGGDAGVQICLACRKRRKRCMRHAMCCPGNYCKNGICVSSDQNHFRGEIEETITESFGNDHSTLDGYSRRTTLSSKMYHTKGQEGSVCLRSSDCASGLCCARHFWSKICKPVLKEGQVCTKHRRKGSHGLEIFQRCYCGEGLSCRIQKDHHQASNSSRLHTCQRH

[10] = system: Inhibin beta A chain (activin A); assay: small molecules binding activin A – biochemical, small-molecule microarray, 635 nm fluorescence scan, primary screen (AID 1107); details: INHBA, higher = more signal;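 note: mouse activin A protein probed at 4.33 µg/mL on printed slides; score merges bound-protein fluorescence near 667 nm with spot signal-to-noise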
[11] = system: Human papillomavirus type 1a protein E7 (residues 44-93); assay: small molecules binding HPV E7 44-93 – biochemical, small-molecule microarray, residues 44-93, 635 nm fluorescence, primary screen (AID 1108); details: fluorescence 635 nm, higher = more signal;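 note: E7 fragment applied at 1 µg/mL in TBST for 1 h at 4 C; score combines spot fluorescence with its signal to noise ratio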
[12] = hepatitis C replication reporter changes, two-sided – Huh7 cells, luciferase reporter, HCV replication inhibitor project, primary screen (AID 1109); details: Huh7 HCV replicon luciferase reporter, 48 h; higher = more signal;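 note: huh7 hepatoma cells harbouring a luciferase neomycin HCV replicon reporter; luciferase luminescence as measure of HCV replicon replication; test concentration not given here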
[13] = molecular target: Left-right determination factor 2 (Homo sapiens) (UniProt O00292); assay: small molecules binding LEFTY2 protein – biochemical, small-molecule microarray, 635 nm fluorescence scan, primary screen (AID 1110); details: higher = more signal
Left-right determination factor 2 (Homo sapiens), sequence (O00292 whole entry, looked up): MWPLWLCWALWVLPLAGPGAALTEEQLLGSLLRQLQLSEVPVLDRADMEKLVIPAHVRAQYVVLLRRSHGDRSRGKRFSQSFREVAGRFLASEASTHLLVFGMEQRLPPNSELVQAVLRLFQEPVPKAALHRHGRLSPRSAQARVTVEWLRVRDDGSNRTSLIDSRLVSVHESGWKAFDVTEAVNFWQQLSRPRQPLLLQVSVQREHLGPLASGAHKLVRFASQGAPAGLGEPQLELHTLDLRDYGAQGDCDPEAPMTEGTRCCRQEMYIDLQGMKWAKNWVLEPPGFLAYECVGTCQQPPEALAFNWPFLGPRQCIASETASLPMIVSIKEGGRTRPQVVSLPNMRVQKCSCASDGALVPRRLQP

[14] = molecular target: Calmodulin-1 (Homo sapiens) (UniProt P0DP23); assay: small molecules binding calmodulin-1 with EGTA – biochemical, small-molecule microarray, Cy5-labelled CALM1, profiling panel (AID 1111); details: Cy5-CALM1 binding fluorescence, higher = more signal;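 note: labelled calmodulin applied in Tris saline Tween buffer holding calcium plus EGTA and DTT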
[15] = molecular target: Calmodulin-1 (Homo sapiens) (UniProt P0DP23); assay: small molecules binding Ca-loaded calmodulin-1 – biochemical, small-molecule microarray, Cy5-labelled CALM1, plus calcium, artefact control for SMM control-protein annotation, profiling panel (AID 1112); details: Cy5-CALM1 binding fluorescence, higher = more signal;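 note: score merges spot fluorescence with signal to noise from triplicate slides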
[16] = probe aWnt5a binding to arrayed compounds – biochemical, biotinylated probe, 635/667 nm fluorescence, primary screen (AID 1113); details: small-molecule microarray, higher = more signal;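 note: score merges 667 nm fluorescence intensity with signal-to-noise per printed feature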
[17] = probe aShh binding to arrayed compounds – biochemical, biotinylated probe, 635/667 nm fluorescence, primary screen (AID 1114); details: small-molecule microarray, higher = more signal;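 note: probe is biotin-labelled aShh protein from a stem cell growth factor screen; measures binding of labelled protein to compounds printed on the slide; score merges feature fluorescence at 667 nm with signal-to-noise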
[18] = probe aNog binding to arrayed compounds – biochemical, biotinylated probe, 635/667 nm fluorescence, primary screen (AID 1115); details: small-molecule microarray, higher = more signal;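 note: probe is biotinylated aNog protein used at 0.15 µg/mL for 1 h at 4 C; z-score combines 667 nm fluorescence of each spot with its signal to noise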
[19] = molecular target: Torsin-1A-interacting protein 1 (Homo sapiens) (UniProt Q5JTV8); assay: compound microarray binding of lysate hLAP1 – cell lysate, small-molecule microarray, COS7 lysate, 635/667 nm fluorescence, primary screen (AID 1116); details: 635 nm fluorescence, higher = more signal
Torsin-1A-interacting protein 1 (Homo sapiens), sequence (Q5JTV8 whole entry, looked up): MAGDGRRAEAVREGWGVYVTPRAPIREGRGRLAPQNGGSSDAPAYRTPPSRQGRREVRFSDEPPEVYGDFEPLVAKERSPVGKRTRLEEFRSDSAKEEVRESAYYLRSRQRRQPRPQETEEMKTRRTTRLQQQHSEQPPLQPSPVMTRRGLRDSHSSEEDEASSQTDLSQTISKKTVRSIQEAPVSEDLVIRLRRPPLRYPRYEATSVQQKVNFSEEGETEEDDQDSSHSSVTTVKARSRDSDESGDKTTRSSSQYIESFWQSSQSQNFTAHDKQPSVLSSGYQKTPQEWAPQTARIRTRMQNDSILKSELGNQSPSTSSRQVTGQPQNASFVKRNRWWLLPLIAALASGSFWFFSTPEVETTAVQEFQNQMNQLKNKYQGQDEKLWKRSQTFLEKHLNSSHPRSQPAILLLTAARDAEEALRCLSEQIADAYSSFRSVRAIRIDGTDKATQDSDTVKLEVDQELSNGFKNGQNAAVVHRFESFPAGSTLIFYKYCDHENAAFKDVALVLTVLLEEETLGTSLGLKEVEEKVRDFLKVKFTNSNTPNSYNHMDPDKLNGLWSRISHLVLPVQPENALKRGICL

[20] = molecular target: Alpha-bungarotoxin (Bungarus multicinctus) (UniProt P60615); assay: compounds binding labelled alpha-BTX control protein – biochemical, small-molecule microarray, Alexa647 label, 635/667 nm fluorescence, artefact control for SMM control protein annotation, profiling panel (AID 1117); details: alpha-BTX-A647 binding fluorescence, higher = more signal
Alpha-bungarotoxin (Bungarus multicinctus), sequence (P60615 whole entry, looked up): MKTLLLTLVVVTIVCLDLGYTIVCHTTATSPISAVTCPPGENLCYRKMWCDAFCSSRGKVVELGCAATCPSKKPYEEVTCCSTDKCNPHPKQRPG

SMILES	composite z-score [1]	composite z-score [2]	composite z-score [3]	z-score [4]	composite z-score [5]	composite z-score [6]	composite z-score [7]	composite z-score [8]	composite z-score [9]	composite z-score [10]	composite z-score [11]	z-score [12]	composite z-score [13]	composite z-score [14]	composite z-score [15]	composite z-score [16]	composite z-score [17]	composite z-score [18]	composite z-score [19]	composite z-score [20]
O=C(CS)NCCCCCNC(=O)[C@H]1C[C@H]2C(=O)N[C@@H](Cc3ccccc3)C(=O)N2[C@H]1c1ccc(O)cc1	1.26	0.27	0.299	-0.876 (inactive)	0.702	1.29	0.957	0.566	1.25	0.456	0.151	-0.488	0.406	0.741	0.748	-0.0977	0.184	0.185	0.792	3
CO[C@]12C=C(Br)[C@@H](C[C@@H]1c1ccccc1)[C@@]1(CO1)C2=O	0.165	-0.301	-0.708	-0.0249 (inactive)	0.342	0.497	0.496	0.615	0.791	0.737	-0.468	-2.97	0.36	-0.264	-0.533	-0.0125	-0.0146	0.0256	-0.161	-0.3
C=C(/C(=C/C[C@@H](OC(=O)c1ccncc1)c1ccc(CO)o1)c1cnc2ccccc2c1)C(C)C	0.885	0.138	-0.157	0.168 (inactive)	1.06	1.29	0.623	1.43	0.574	1.58	-1.09	-1.05	0.846	1.64	-0.116	-0.124	-0.0626	0.221	1.36	0.474
C=CCC(OC(C)=O)[C@@H]1[C@@H](N(Cc2ccc(-c3ccccc3)cc2)C(=O)c2ccc(C)cc2)c2cc(OCCCO)ccc2N1C(=O)c1ccc(-c2ccccc2)cc1 (stereo not given in full)	-0.151	0.434	0.536	-2.28 (inactive)	0.104	-0.176	-0.0222	-0.023	-0.0546	1.42	-0.0852	-0.13	0.181	0.218	1.22	-0.101	0.0611	0.15	0.116	0.523
CCOC(=O)C[C@H]1[C@H](OC(=O)c2cc3ccccc3oc2=O)[C@@H](NC(=O)c2ccc3ccccc3c2)c2cc(OCCCO)ccc2N1C(=O)c1ccc2ccccc2n1	0.209	0.0447	-0.19	-0.017 (inactive)	0.876	0.4	0.573	1.09	0.858	0.392	-0.0309	-1.15	0.57	-0.0337	-0.463	0.0554	-0.138	0.193	0.529	0.992
CC(C)N1CC=CC23O[C@@H]4/C=C\CCCOC(=O)C4[C@H]2C(=O)N(CCCCCO)[C@@H]3C1=O (stereo not given in full)	0.21	-0.195	0.632	0.0946 (inactive)	-0.655	-1.42	-1.97	-1.04	-1.09	0.213	-1.46	0.0844	-1.86	-2.24	-0.226	-0.176	-0.179	0.0403	-1.04	-2.08
CC(C)[C@H]1NC(=O)[C@@]23C(=O)N[C@@H](Cc4ccccc4)C2[C@H](C)[C@@]2(C)O[C@H]2C3/C=C/C/C=C\CNC(=O)[C@H](C)NC1=O (stereo not given in full)	-0.949	-0.386	-0.256	0.616 (inactive)	0.392	-1.37	-1.31	-0.825	-0.443	1.32	-0.473	0.631	-0.796	-0.703	-0.751	-0.284	-0.367	-0.32	-0.198	-1.12
C#CCCCON=C1C[C@@H](O)[C@@H](O)[C@@H]2[C@@H]3C(=O)N(Cc4ccc5c(c4)OCO5)C(=O)[C@@H]3CC[C@@H]12	0.211	-0.136	0.0822	-0.117 (inactive)	0.42	0.257	0.336	0.862	0.278	0.308	0.449	0.0713	0.448	0.127	-0.19	-0.096	0.147	0.0136	-0.0849	1.4
O=C1C2C=CC(C(O)Cc3ccccc3)N(Nc3ccc([N+](=O)[O-])cc3)C2C(=O)N1c1ccccc1 (stereo not given)	1.04	1.07	0.498	0.843 (inactive)	0.653	0.539	0.277	0.576	-0.0044	0.582	0.508	-0.531	0.0886	0.417	0.426	0.159	0.203	0.905	0.937	0.307
O=C1O[C@@H](c2ccccc2)[C@@H](c2ccccc2)N2[C@@H](c3ccc(O)cc3)[C@]3(C(=O)Nc4ccc(C#CC5(O)CCCCCC5)cc43)[C@@H](C(=O)Nc3nc4ccccc4s3)[C@H]12	0.864	0.051	0.546	0.179 (inactive)	0.869	1.34	0.736	1.39	0.892	0.644	-0.423	-0.56	0.494	0.395	0.253	0.245	-0.35	1.15	1.18	1.91
Cc1ccc(S[C@]2(C(=O)NC(C)C)CC(=O)N(Cc3cc(C(F)(F)F)cc(C(F)(F)F)c3)[C@@H]2c2ccc(CO)cc2I)cc1	-0.602	0.0628	0.892	-0.181 (inactive)	-0.816	-0.504	-1.36	-0.923	-1.27	-0.748	0.785	-0.563	-0.832	-0.502	-0.384	-0.132	0.0815	-0.036	-0.596	0.57
COCCOC(=O)N1C(=O)[C@@]2(c3ccccc31)[C@H](C(=O)N1CCc3cc(OC)c(OC)cc3C1)[C@H]1C(=O)O[C@H](c3ccccc3)[C@H](c3ccccc3)N1[C@@H]2c1ccccc1OCCO	1	0.401	0.339	-0.237 (inactive)	0.626	1.28	0.329	0.606	0.214	0.635	0.583	-1.51	0.284	1.25	0.868	-0.124	0.319	0.185	0.987	2.42
COC(=O)Cn1c(C(=O)N2CCCC2)cc2c1C[C@H]1CN(C(=O)c3ccccc3)[C@@](Cc3ccc(OC)cc3)(C(=O)OC)[C@@H]21	0.41	1.37	1.1	-1.76 (inactive)	0.388	0.203	0.559	0.348	-0.467	1.04	1.44	-1.21	-0.304	1.55	0.367	0.129	0.593	1.83	0.478	0.841
O=C(NCc1ccccc1)[C@@]1(Cc2ccccc2)COC(c2ccc(OCCCO)cc2)=N1	0.838	0.599	1.06	-0.13 (inactive)	0.117	0.0562	-0.705	-0.641	-0.715	0.578	1.4	-3.29	-0.702	0.588	0.687	-0.128	-0.0337	0.597	1.57	1.71
O=C/C=C/c1ccccc1Cl	1.67	0.265	0.405	0.0402 (inactive)	0.0974	-0.71	-0.336	-0.62	-0.485	0.325	-1.36	1.03	-0.524	0.387	0.618	-0.0499	-0.0626	0.0811	-0.335	1.76
COCCOC(=O)N1C(=O)[C@@]2(c3cc(C#CCNC(N)=O)ccc31)[C@H](c1ccccc1OCCO)N1[C@H](c3ccccc3)[C@H](c3ccccc3)OC(=O)[C@H]1[C@@H]2C(=O)NC[C@H](O)c1ccccc1	1.08	0.0288	0.352	0.408 (inactive)	1.18	0.618	0.134	1	0.117	0.203	1.44	-1.1	0.391	1.07	0.527	-0.0239	0.0639	0.385	0.867	2.05
C[C@@H]1NC(=O)[C@H](Cc2ccccc2)NC(=O)[C@@]23C(=O)N[C@@H](Cc4ccccc4)C2[C@H](C)[C@@]2(C)O[C@H]2C3/C=C/C/C=C\CNC1=O (stereo not given in full)	1.04	-0.277	-0.533	-0.212 (inactive)	-0.356	-1.48	-0.202	-0.0037	0.515	0.944	-2.69	-1.06	-0.122	-0.472	-1.06	-0.124	-0.0474	-0.238	0.0403	-0.576
C=C(C)[C@@H]1CC=C(C(O)C2C=CC3C(=O)NC(=O)C3N2Nc2ccccn2)CC1 (stereo not given in full)	1.66	0.946	0.287	1.1 (inactive)	1.14	1.32	1.88	1.65	2.16	1.81	0.355	-0.308	1.57	0.206	-0.815	0.116	0.358	0.145	1.06	2.09
COC(=O)C1=CC(c2ccc(CO)cc2)=CC(c2cccs2)N(Cc2cccc(OC(F)(F)F)c2)C=C1C(=O)OC (stereo not given)	1.49	-0.0873	0.428	0.939 (inactive)	0.945	1.26	-0.41	0.568	-0.0789	1.09	0.532	-1.84	-0.0215	2.19	0.815	-0.0236	0.685	1.39	1.81	3.16
C#CCNC(/C=C/c1ccccc1)CO (stereo not given)	0.0921	-0.234	-0.565	0.00978 (inactive)	0.311	0.149	0.553	0.326	0.545	0.394	0.105	0.501	0.421	-0.0934	-0.448	-0.172	0.0121	-0.0784	0.296	0.331

Source: PubChem BioAssay
